According to PubChem BioAssay AID1645857 (Buhrlage Lab, Dana-Farber Cancer Institute and Novartis …, 2021):
Hit rate of the full screen: of about 47,000 compounds, about 1,400 (3%) were called active. The entries come from a sample that favours actives as a whole. Values without a mark were called inactive. Rule as the data show it: active = inhibition above about 30%; inactive = the rest.

Each compound was assayed against Ubiquitin carboxyl-terminal hydrolase 28 (Homo sapiens) (UniProt Q96RU2) (assay: inhibitors of human USP28 deubiquitinase (AID 1645857)). Details: purified USP28, Ub-rhodamine cleavage fluorescence, 30 min; at 25 µM; hits give high values.
Ubiquitin carboxyl-terminal hydrolase 28 (Homo sapiens), sequence (Q96RU2 whole entry, looked up): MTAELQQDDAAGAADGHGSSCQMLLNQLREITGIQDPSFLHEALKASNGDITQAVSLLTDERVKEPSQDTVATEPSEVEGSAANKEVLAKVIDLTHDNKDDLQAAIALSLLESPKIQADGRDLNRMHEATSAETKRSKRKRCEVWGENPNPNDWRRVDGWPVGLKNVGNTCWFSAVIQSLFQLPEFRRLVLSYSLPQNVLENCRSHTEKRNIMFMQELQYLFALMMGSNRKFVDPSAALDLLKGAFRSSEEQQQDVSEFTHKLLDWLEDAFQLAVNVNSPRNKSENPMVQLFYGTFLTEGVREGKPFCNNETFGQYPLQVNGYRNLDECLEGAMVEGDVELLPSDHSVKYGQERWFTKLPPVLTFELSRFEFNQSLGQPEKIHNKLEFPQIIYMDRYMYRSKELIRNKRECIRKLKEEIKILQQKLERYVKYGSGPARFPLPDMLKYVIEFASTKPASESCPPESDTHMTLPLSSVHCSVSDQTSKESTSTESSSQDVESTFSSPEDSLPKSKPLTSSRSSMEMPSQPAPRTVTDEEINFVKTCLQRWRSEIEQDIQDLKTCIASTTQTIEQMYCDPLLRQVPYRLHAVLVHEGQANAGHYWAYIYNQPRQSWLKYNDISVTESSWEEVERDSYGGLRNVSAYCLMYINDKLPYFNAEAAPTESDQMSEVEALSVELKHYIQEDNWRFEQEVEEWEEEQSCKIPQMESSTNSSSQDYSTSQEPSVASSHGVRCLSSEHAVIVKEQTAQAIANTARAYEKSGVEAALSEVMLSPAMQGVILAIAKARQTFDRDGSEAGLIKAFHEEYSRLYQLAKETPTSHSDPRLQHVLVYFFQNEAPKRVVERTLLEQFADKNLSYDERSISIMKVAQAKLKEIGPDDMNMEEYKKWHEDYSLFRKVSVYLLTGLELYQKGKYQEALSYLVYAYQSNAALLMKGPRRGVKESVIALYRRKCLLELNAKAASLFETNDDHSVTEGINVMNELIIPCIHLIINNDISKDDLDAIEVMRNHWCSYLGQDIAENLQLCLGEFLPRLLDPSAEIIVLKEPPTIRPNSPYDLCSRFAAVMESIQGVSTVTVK

Row | SMILES | inhibition
1 | Cc1ccc(C)c(NC(=O)c2cn(C)cc3c(=O)n(-c4ccccc4)nc2-3)c1 | 2.87%
2 | COc1ccc(C(=O)N2CCc3cc4ccccc4nc32)cc1OC | -5.16%
3 | CCCC(=O)Nc1nc2ccc(CCC(=O)NCc3ccc(F)cc3)cc2s1 | -4.54%
4 | COc1ccc(Oc2nc(C)c(-c3ccccc3)cc2C#N)cc1 | 13.9%
5 | CCCCOc1ccc(C(=O)Nc2ccc3c(c2)CCC(=O)N3CCC)cc1 | 84.6% (active)
6 | COc1ccc(C(=O)N2CCCN(c3ncccc3-c3nc(C)no3)CC2)cc1 | 5.18%
7 | COc1ccc(CC(=O)Nc2ccc3c(c2)CN(C(=O)c2ccco2)CC3)cc1 | 23.1%
8 | O=C(Nc1ccc2c(c1)OCO2)c1sc2cc(Cl)ccc2c1Cl | -10.3%
9 | Cc1cc(C)c(NC(=O)CCN2C(=O)c3cccnc3Sc3ccccc32)c(C)c1 | 32.4% (active)
10 | CCC(C)[C@H](NS(=O)(=O)c1ccc(C)cc1)C(=O)N1CCC(C(=O)N[C@H](Cc2c[nH]c3ccccc23)C(=O)O)CC1 (some centres undefined) | -2.54%
11 | NS(=O)(=O)c1ccc(CNc2nc(CN3CCCCC3)nc3sc4c(c23)CCC4)cc1 | -16.9%
12 | CC(C)(C)C(=O)OCc1noc(-c2ccccc2)n1 | 7.9%
13 | C#CCOc1ccc(CN2CCc3nc(-c4cccnc4)[nH]c(=O)c3C2)cc1OC | -1.43%
14 | CC1CCc2c(cnc3c(C(=O)NCc4cccnc4)cnn23)C1 (centres undefined) | -1.11%
15 | O=C(c1ccccn1)N1CCn2nc(-c3ccc4ccccc4c3)cc2C1 | 1.7%
16 | O=C(COc1ccccc1)N1CCc2[nH]nc(-c3ccccc3)c2C1 | 5.14%
17 | CCc1nnc(C2CCN(C(=O)c3ccc(F)cc3F)CC2)s1 | -5.47%
18 | CC1(C(=O)NC2CCCCCC2)Cn2c(nc3ccccc32)C(=O)N1CCc1ccccc1 (centres undefined) | -1.29%
19 | COCCn1ccc(-c2cc(C(=O)N3CCCN(C)CC3)c3ccccn23)n1 | -61%
20 | CN1CCN(S(=O)(=O)c2cccc(C(=O)Nc3cccc(S(N)(=O)=O)c3)c2)CC1 | 0.55%
21 | C#CCOc1ccc2ccccc2c1CN1CCc2ccccc2C1 | 39.7% (active)
22 | CCN(CC)c1ccc(NC(=O)Nc2ccc(OCc3ccccc3)cc2)cc1 | -7.22%
23 | O=C(NCc1ccc2c(c1)OCO2)c1cncc(NS(=O)(=O)c2ccc3c(c2)OCCO3)c1 | 4.62%

Row | SMILES | inhibition
24 | CN(Cc1cccnc1Oc1ccccc1)C(=O)c1cnccn1 | -1.11%
25 | CC(C)Cc1nc2sc3c(NCc4ccco4)ncnc3c2c2c1CCC2 | 21.3%
26 | CCCCc1nc2sc3c(SCC(=O)NCc4ccccc4)ncnc3c2c2c1CCC2 | 54.5% (active)
27 | CC(C)=CCc1cc(O)ccc1O | -0.0939%
28 | COc1ccc(NC(=O)c2sc(N3CCOCC3)nc2-c2ccccc2)c(OC)c1 | 15.1%
29 | O=C(CC1CCCC1)N1CCCC(n2c(=O)[nH]c3cncnc32)C1 (centres undefined) | -14.3%
30 | COc1cccc(C(=O)N2CCCC2c2nc(-c3ccccc3)no2)c1 (centres undefined) | 1.43%
31 | Cc1nc(-c2cccc(S(=O)(=O)NCc3ccc(Cl)cc3)c2)no1 | 15.5%
32 | Cc1ccc(CC(=O)Nc2nnc(C3CC(=O)N(c4ccc(C)c(C)c4)C3)s2)cc1 (centres undefined) | 13.1%
33 | Cc1cc(F)ccc1NC(=O)Cc1n[nH]c(Cc2ccccc2)n1 | -17.7%
34 | Cc1ccc(Cn2c(C(=O)O)c(CNC(C)CCc3ccccc3)c3ccccc32)cc1 (centres undefined) | 32.3% (active)
35 | COc1ccc(CNC(=O)c2ccccc2-c2ncc(-c3ccccc3)o2)cc1 | 21.9%
36 | COc1cc(OC)cc(C(=O)Nc2ccc(S(=O)(=O)Nc3cc(C)on3)cc2)c1 | 12.8%
37 | Oc1cccc2nc3c(O)cccc3nc12 | 61.8% (active)
38 | CCOC(=O)c1cnn(-c2ccc(C(=O)Nc3ccc(C(C)=O)cc3)cn2)c1N | -5.3%
39 | Cc1ccc(NC(=O)Cc2nc(-c3ccccc3)n[nH]2)cc1 | -4.45%
40 | O=c1c2[nH]c3ccc(Cl)cc3c2ncn1Cc1cccnc1 | -8.15%
41 | COc1ccc(C)cc1NC(=O)Cn1c(=O)nc(N(C)c2ccccc2)c2ccccc21 | 20.4%
42 | COc1ccc2c(c1)OC[C@@H](Cc1ccccc1)N(Cc1ccncc1)[C@H]2C | 8.99%
43 | Fc1ccc(-n2cc(-c3ccccc3)c3c(NCc4ccco4)ncnc32)cc1 | -4.6%
44 | COc1ccc(-c2nc(-c3nnn(Cc4cccc(F)c4)c3C)no2)cc1 | 19.7%
45 | CC1=C(C(=O)Nc2ccc(C)cc2C)C(c2cccs2)n2c(nc3ccccc32)N1 (centres undefined) | 6.45%
46 | CC(C)(C)c1nn(-c2ccccc2)c2[nH]c(=O)c(CNCCc3ccccc3)cc12 | 20.3%

Row | SMILES | inhibition
47 | Cc1cccc(NC(=O)c2cnn3c2NC2=C(C(=O)CCC2)C3c2ccccc2)c1 (centres undefined) | -27.3%
48 | COCCCNC(=O)c1cc2c(=O)n3ccccc3nc2n1Cc1ccccc1 | 9.14%
49 | C=C1CCC2[C@](C)(CCC[C@]2(C)C(=O)OC)[C@H]1CCc1ccoc1C[N+](C)(C)Cc1ccccc1 (some centres undefined) | 50.6% (active)
50 | CCc1ccc(NC(=O)N2C[C@H]3C[C@H]4[C@](C2)(CN(Cc2cccnc2)S4(=O)=O)O3)cc1 | 1.25%
51 | COc1ccccc1CNC(=O)c1nc(N2CCSCC2)c2cn(C)nc2n1 | 32.8% (active)
52 | COc1ccc(C(C)=O)cc1CSc1nnc(-c2ccccc2OC)n1CCc1ccccc1 | 5.07%
53 | Cc1oc(-c2cccc(Cl)c2)nc1Cn1c(=O)n(C(C)C)c(=O)c2ccccc21 | -19%
54 | CC(C)NC(=O)CN1C(=O)CC(C)Sc2ccc(S(=O)(=O)N3CCCCC3)cc21 (centres undefined) | 13.7%
55 | O=C(Cc1nnc2c(-c3nc(C4CC4)no3)cccn12)Nc1ccccc1 | 11%
56 | Cc1ccc(CNC(=O)CCCn2c(=O)c3sccc3n(CC(=O)OCc3ccccc3)c2=O)cc1 | 45.6% (active)
57 | COc1ccc(CNC(=O)[C@H](CCSC)NC(=O)[C@@H]2Cc3c([nH]c4ccccc34)C3c4ccccc4C(=O)N32)cc1 (some centres undefined) | -15%
58 | Cc1ccc(C(=O)Nc2cccc3c2CCCC3)cc1C | 1.01%
59 | COc1cccc(-c2cc(C(=O)N3CCN(c4ccc(N5CCOCC5)nn4)CC3)[nH]n2)c1 | 69.8% (active)
60 | CC(C)=CCC(O)C1=CC(=O)c2c(O)ccc(O)c2C1=O (centres undefined) | 93.4% (active)
61 | CN(c1ccccc1)c1nc(=O)n(CC(=O)Nc2ccc3c(c2)OCCO3)c2ccccc12 | 41.9% (active)
62 | c1ccc(-c2ccc(NCc3ccc4c(c3)OCO4)nn2)cc1 | 61.2% (active)
63 | CCN1CCC2(CC1)OC(=O)C(C)=C2C(=O)NCc1ccccc1OC | -9.74%
64 | COc1ccc(NC(=O)CCN2C(=O)c3cccnc3Sc3ccccc32)cc1 | 9.9%
65 | O=C(Nc1cccc(S(=O)(=O)N2CCCCCC2)c1)c1ccc(N2CCOCC2)c([N+](=O)[O-])c1 | 35.6% (active)
66 | N#Cc1ccc(NC(=O)Nc2cccn(Cc3ccccc3F)c2=O)cc1 | 86.6% (active)
67 | O=C(O)c1cc(-c2ccc(-c3ccccc3F)o2)nc2ccc(F)cc12 | -179%
68 | CCOc1ccccc1-c1nc(-c2nnn(Cc3ccccc3)c2C)no1 | 41.4% (active)
69 | CC(C)Cc1cc(-c2nn3c(-c4ccccc4Cl)nnc3s2)n[nH]1 | 30.4% (active)

Row | SMILES | inhibition
70 | COc1cccc(C2C(C(=O)Nc3ccccc3C)=C(C)Nc3ncnn32)c1OCc1ccccc1 (centres undefined) | 2.46%
71 | O=C(Cc1ccccc1F)N1CCCC(c2[nH]nc3nccnc23)C1 (centres undefined) | 1.05%
72 | Cc1ccccc1NC(=O)Cc1csc2nc(-c3ccc(F)cc3)cn12 | 37.7% (active)
73 | N#Cc1ccc(C(=O)N2CCN(c3cc(-c4ccccc4)[nH]n3)CC2)cc1 | -11%
74 | COc1ccc(CCNC(=O)CCCn2c(=O)c3ccccc3n(CC(=O)OCc3ccccc3)c2=O)cc1OC | 26.2%
75 | CCn1c(SCc2cccc(C)c2)nnc1-c1cnccn1 | 58.5% (active)
76 | O=C(NCCc1ccccc1)c1ccc2c(=O)nc3c(-c4ccccc4F)n[nH]n3c2c1 | -8.97%
77 | Cn1nc(C2CCN(Cc3ccc4c(c3)CC(C)(C)O4)CC2)c2nccnc21 | -6.5%
78 | COC(=O)c1cccnc1-n1c(=O)c2cccnc2n(CC(=O)Nc2ccc(C)c(F)c2)c1=O | -12.4%
79 | COc1cccc(N2C(=O)c3cccnc3C2Nc2ccc(C)c(C)c2)c1 (centres undefined) | -14.4%
80 | CCC(=O)Nc1ccccc1SCC(=O)N1c2ccccc2CC1C (centres undefined) | 10.9%
81 | N#CC1=C(N)Oc2nc[nH]c(=O)c2C1c1cccc(F)c1 (centres undefined) | -2.3%
82 | CN(C)c1cccc(C2CN(C(=O)c3ccc4n[nH]nc4c3)CCO2)n1 (centres undefined) | 8.99%
83 | Cc1cccc(CNC(=O)C2CCN(c3cnc4nccnc4c3)CC2)c1 | -81.1%
84 | Cn1nc(C2CCCN(Cc3cc(F)cc(F)c3)C2)c2nccnc21 (centres undefined) | -9.38%
85 | Nn1c(SCC(=O)Nc2ccccc2F)nnc1-c1n[nH]c2c1CCC2 | -7.92%
86 | CN1C(=O)[C@H](Cc2ccccc2)N(C)C(=O)[C@@H]2[C@H]1CCN2C(=O)Nc1cccc(C#N)c1 | -9.42%
87 | CC(C)(C)C(=O)Nc1ccc(SCc2nnc(-c3ccccc3)o2)cc1 | 64% (active)
88 | CC(NS(=O)(=O)c1ccc2c(c1)SCC(=O)N2)c1ccccc1 (centres undefined) | 13%
89 | CCc1nc2ccc(C(=O)Nc3nc(-c4ccc5c(c4)CCN5C(=O)c4ccc(C)cc4)c(C)s3)cc2nc1CC | -7.6%
